Data: PubChem BioAssay AID1259343 (VanderVen Lab, College of Veterinary Medicine, Cornell …, 2017)
Out of some 6,200 compounds screened, about 2,900 (47%) were called active. So high a share suggests a set chosen from earlier hits. The list shows a part of the results. Unmarked numbers belong to inactive results. Cut-off read from the data, not from the text of the source: active = inhibition above about 50%; inactive = the rest.

Experiment: Mycobacterium tuberculosis growth inhibition, primary screen (AID 1259343)
Conditions: inhibition: at 10 µM, stronger effect = higher value; outcome: 10 uM

| SMILES | inhibition |
| --- | --- |
| CC(C)CC(=O)Nc1nnc(C(C)(C)C)s1 | 17.4% |
| C=CCNC(=S)Nc1ccc(SC(F)F)cc1 | 53.4% (active) |
| O=C(COc1cccc(F)c1)N1CCC(c2ccc(O)cc2)CC1 | 39.3% |
| Cc1cccc(-c2ccc(NC(=O)C3CCN(Cc4cnc(N(C)C)s4)CC3)cc2)c1 | 88.2% (active) |
| CCOC(=O)C1=C(C)N=c2s/c(=C/c3cccc([N+](=O)[O-])c3)c(=O)n2C1c1ccccc1F (stereo not given) | -21.3% |
| O=C(NCc1ccc(Cl)s1)c1cc(COc2cccc(C(F)(F)F)c2)on1 | 82.4% (active) |
| CC(C)CCC(C)NC(=O)c1cc(O)cs1 (stereo not given) | 37.3% |
| COc1ccc(-c2cc(N)ccc2OC(F)F)cc1 | 34.9% |
| Cc1cc(C)cc(NC(=O)c2ncn(-c3ccccc3C)n2)c1 | 77.4% (active) |
| Cc1[nH]ncc1CCCNC(=O)Nc1ccc(Cl)c(Cl)c1 | -9.82% |
| O=C(CN1CCN(S(=O)(=O)N2CCCCCC2)CC1)Nc1ccc2ccccc2c1 | 3.56% |
| Fc1ccc(NC(=S)NC2CCCCC2)c(F)c1F | 18.1% |
| CCS(=O)(=O)N1CCC(C(=O)Nc2nc(-c3ccc(Br)cc3)cs2)CC1 | 33.8% |
| O=C(c1ccc(Cl)cc1Cl)N1CCCC(OCc2ccccc2Cl)C1 (stereo not given) | 20.5% |
| CC(=NNC(N)=S)C1=CC(C)(C)CCC1 | 90.9% (active) |
| CC(C)Cc1cc(C(=O)N2CCOC(CCCc3ccccc3)C2)n[nH]1 (stereo not given) | 54.1% (active) |
| Cc1cc(=O)[nH]c(-n2nc(C)cc2NC(=O)c2ccccc2C)n1 | 101% (active) |
| Cc1cc(C(F)(F)F)c2c(n1)sc1c(O)cc(=O)[nH]c12 | 27.2% |
| COc1ccc(C(=O)C=Cc2cccc(O)c2)cc1F | 87.2% (active) |
| CN(Cc1cc(-c2ccncc2)no1)Cc1ccc(C2CCCCO2)s1 (stereo not given) | 27.1% |
| Cn1ccnc1-c1nccn1Cc1ccc(CN2CCCC2)cc1 | -4.25% |
| CC1(C)C(C=C(Cl)Cl)C1C(=O)OCc1cccc(Oc2ccccc2)c1 (stereo not given) | -12.7% |
| Cc1cc(=O)[nH]c(-n2nc(-c3cccs3)cc2NC(=O)C2CCCCC2)n1 | 100% (active) |
| COc1ccc(NC(C)c2nc(C)no2)cc1Cl (stereo not given) | 57.6% (active) |
| CCc1cn[nH]c1C1CCN(c2noc(-c3ccccc3)n2)CC1 | 20.9% |
| Clc1cccc(Nc2nc3nonc3n3nnnc23)c1 | 54.3% (active) |
| CCc1c(C)nc(-n2nc(C)cc2NC(=O)c2cc3ccccc3o2)[nH]c1=O | -38.5% |

| SMILES | inhibition |
| --- | --- |
| CC(C)N(C(=O)CCl)c1ccccc1 | 100% (active) |
| O=c1cc(-c2c(F)c(F)c(F)c(F)c2F)oc2c(F)c(F)c(F)c(F)c12 | 100% (active) |
| COCCN=c1scc(-c2ccc(OC(F)F)cc2)n1N=Cc1ccc(OC)cc1 | 63.2% (active) |
| C=CCN(C(=O)c1cccc(OC)c1)c1nc2ccccc2s1 | -37.8% |
| COC(=O)c1ccc(CN(Cc2ccc(C)s2)CC2CCCO2)o1 (stereo not given) | 73.4% (active) |
| O=c1ccc(-c2ccc(Br)cc2)nn1Cc1cccc(F)c1 | -4.34% |
| COc1cc(C(CC(=O)c2ccc(Cl)cc2)SCCO)cc(OC)c1OC (stereo not given) | 7.8% |
| FC(F)(F)c1cc(Nc2ncnc3sccc23)ccc1Br | 23.6% |
| CCOC(=O)C1(Cc2cccc(C(F)(F)F)c2)CCN(Cc2ccc(C#CCCO)cc2)CC1 | 51.2% (active) |
| Cc1nc(CNc2ccc3c(c2)CCN3C(=O)OC(C)(C)C)cs1 | 29.2% |
| CC1CCc2c(Cl)cc(Cl)c(O)c2N1 (stereo not given) | 103% (active) |
| NC(COCc1ccccc1)c1csc(Nc2nncc3ccccc23)n1 (stereo not given) | 71% (active) |
| O=C(Nc1ccccc1Cl)c1csc2c1CCCC2 | 50% |
| Oc1ccc(C=Cc2ccncc2)cc1 | 37.5% |
| O=C(CC(Nc1ccc2ccccc2c1)c1ccncc1)c1ccccc1 (stereo not given) | 88.8% (active) |
| FC(F)(F)c1ccc2c(c1)n(Cc1ccc(Cl)c(Cl)c1)c1[n+]2CCCCC1 | 10.6% |
| Cc1cc(=O)[nH]c(-n2nc(C)cc2NC(=O)C(c2ccccc2)c2ccccc2)n1 | 101% (active) |
| CCCOCCn1cc(C2CC=CCC2)nn1 (stereo not given) | 75.7% (active) |
| CCOC(=O)c1ccc(NC(=O)N2CCc3nc(Cc4ccccc4OC)nc(N4CCOCC4)c3C2)cc1 | 61.8% (active) |
| CSc1ccc(Cn2c(C)c(C(=O)NCc3cccc([N+](=O)[O-])c3)sc2=O)cc1 | 24.4% |
| CC(C)OCCCNC(=O)Cc1cc(-c2cc3ccccc3o2)on1 | 90.9% (active) |
| NC(=O)C1CCN(c2nc3cc(C(F)(F)F)ccc3s2)C1 (stereo not given) | 34.5% |
| N/C(=N/O)c1cncc(OCC(F)(F)F)n1 | 92% (active) |
| CCC(=O)NCC1CN(c2ccc(OC)cc2)C(=O)O1 (stereo not given) | 83% (active) |
| Cc1cc2cccc(C(=O)N3CCN4CCN(C)C(=O)C4C3)c2o1 (stereo not given) | 0.8% |
| O=C1c2ccccc2S(=O)(=O)N1c1ccc(Br)cc1 | -53.1% |
| CCOc1ccc(Oc2ccc(NC(=O)c3ccc(C)s3)cc2)cc1 | 44.9% |

| SMILES | inhibition |
| --- | --- |
| CC(C)(C)c1ccc2c(c1)CC(CNC(=O)/C=C/c1ccccc1)O2 (stereo not given) | 27.2% |
| CCC(=O)Nc1cc(-c2cccs2)nn1-c1nc(C)cc(=O)[nH]1 | 99.9% (active) |
| Cc1cc(/C=C/c2ccc3cc(N(C)C)ccc3[n+]2C)c(C)n1-c1ccccc1 | 48.1% |
| Cc1nc2scc(-c3cccs3)c2c(=O)n1-n1cccc1 | 87.8% (active) |
| CC(=O)c1ccc(C(=O)N(C)C(C)c2ccc(Cl)cc2)s1 (stereo not given) | 25.1% |
| O=C(Nc1ccc2c(c1)CCC2)C1CCN(C(=O)OCC(F)(F)F)CC1 | 49.5% |
| COc1ccc(F)cc1-c1csc(-c2ccc(NC(=O)C3CC3)cc2)n1 | 71.9% (active) |
| COc1cccc(OC)c1OCCCOc1ccc(C)cc1Br | 87.8% (active) |
| CCCCC(CC)CN1CNC(=S)NC1 (stereo not given) | 48.2% |
| CNc1ncc(CN(C)c2nccc(CCC(F)(F)F)n2)cn1 | 55.3% (active) |
| N#Cc1ccc(CNc2ccc(F)cc2Cl)cc1 | -56.2% |
| O=C1OC(c2ccc(Cl)cc2)=NC1=Cc1ccc2c(c1)OCO2 | 15.6% |
| CC(NC(=O)c1scnc1Cl)c1ccccc1 (stereo not given) | 8.26% |
| S=C(Nc1ccc(Cl)cc1)Nc1ccc2cn[nH]c2c1 | 37.2% |
| CCN(CC)S(=O)(=O)c1ccc(N=Nc2c(C)nn(-c3ccccc3)c2N)cc1 | 25.3% |
| CC(C)(C)OC(=O)Nc1cc2ccccc2cc1C(=O)O | 79.6% (active) |
| C#CCOc1cccc(NC(=O)CSC2CCS(=O)(=O)C2)c1 (stereo not given) | 84.6% (active) |
| O=[N+]([O-])c1ccc(Oc2ccc([N+](=O)[O-])cc2)cc1 | 98.6% (active) |
| O=C(NNC1c2ccccc2-c2ccccc21)c1ccccc1 | 32.6% |
| CCOC(=O)c1nn(-c2ccc(C)cc2)c(=O)cc1N1CCN(c2ccccc2OC)CC1 | 38.5% |
| C#CCN(CC=C)C(=O)c1cc(COc2cccc(C(F)(F)F)c2)on1 | 26.3% |
| CCOc1ccccc1CSc1nc2ccsc2c(=O)n1C | 102% (active) |
| CCOC(=O)N1CCC(NS(=O)(=O)CCCOc2ccc(F)cc2)CC1 | 45% |
| c1ccc(COc2ccc(OCCCn3cnc4ccccc43)cc2)cc1 | 85.3% (active) |
| COc1ccc(C(=O)Nc2nc(-c3ccccc3)cs2)cc1 | 22.9% |
| Fc1ccc(-c2nnc(-c3ccc4c(c3)OCO4)o2)cc1 | 70.5% (active) |
| COc1ccc2c(c1)CCc1c(-c3ccc(C(=O)NCCCSC)cc3)n[nH]c1-2 | 95.5% (active) |

| SMILES | inhibition |
| --- | --- |
| O=C(Nn1cc([N+](=O)[O-])cn1)c1cccc(COc2ccc(Br)cc2)c1 | 78.8% (active) |
| CN(C)N=CC=C1CCC(=Cc2ccc(C(F)(F)F)cc2)C1=O | 8.26% |
| CC1(C)C(=O)C=C[C@@]2(C)C1C[C@@H](O)[C@]1(C)C2CC[C@@]2(C)[C@H](c3ccoc3)OC(=O)[C@H]3O[C@]321 (stereo not given in full) | 67% (active) |
| Oc1ccc(C2=CCN(c3ncnc4ccccc34)CC2)cc1 | 15.6% |
| CN(Cc1ccc(Cl)cc1Cl)C(=O)C1CCN(c2ccccc2[N+](=O)[O-])CC1 | 45% |
| CC(C)(C)c1csc(NC(=O)CC2OCCc3ccsc32)n1 (stereo not given) | 22.8% |
| COc1cc(Oc2ccccc2)ccc1N | 23.5% |
| COc1ccc(-c2c(NC(=O)c3ccco3)oc3c(C)cccc3c2=O)cc1 | 19.2% |
| Fc1c(F)c(F)c(N2CCNCC2)c(F)c1F | -14.9% |
| N#Cc1ccc(NS(=O)(=O)c2ccc(F)cc2)cc1 | 77.8% (active) |
| CCOc1cc(C)ccc1NC(=O)CN1Cc2ccccc2C1 | 14.2% |
| CC1CCC(N(C(=O)Nc2nccs2)C2CC2)CC1 (stereo not given) | 53.1% (active) |
| Cc1ccc(-c2nc3c(NCc4cccc(N(C)C)c4)nccc3[nH]2)cc1 | 65.2% (active) |
| O=C(COc1ccc(Cl)cc1)NC1(c2ccccc2)CCC1 | 29.4% |
| O=C(Nc1cccc(-c2noc(C3CC3)n2)c1)C1CCOCC1 | 11.2% |
| CCc1ccc(C2C=C(c3ccc(F)cc3)Nc3nnnn32)cc1 (stereo not given) | 80.2% (active) |
| CC(=O)CCc1ccc(OCCCOc2ccc(Cl)c3cccnc23)cc1 | 69.7% (active) |
| O=C(Nc1cccc(-c2cscn2)c1)C1CCN(Cc2cccc(-c3ccco3)c2)CC1 | 86.2% (active) |
| Cc1cc(=O)[nH]c(-n2nc(C)cc2NC(=O)c2cccc([N+](=O)[O-])c2)n1 | 100% (active) |
| COCCCNc1nccc2[nH]c(-c3cccc(C(C)C)c3)nc12 | 78.4% (active) |
| c1ccc(-c2noc3nc(NC4CC4)ccc23)cc1 | 44.6% |
| NC(=S)Nc1cccc(Br)c1 | 32.7% |
| CC(NC(=O)c1cccs1)C12CC3CC(CC(C3)C1)C2 (stereo not given) | 67.3% (active) |
| O=C(NCCc1ccccc1)c1c(O)nc2sccn2c1=O | 1.99% |
